In all, about 5,500 compounds went through this assay and about 2,000 (36%) were called active. Another 18% or so got no clear call; they are omitted. Cut-off read from the data, not from the text of the source: active = normalized growth mostly below about 0.91 (no sharp cut-off); inconclusive = no clear call, values can overlap the other calls; inactive = mostly above about 0.92. The list shows a part of the results.
Experiment: chemical genetic growth profiling, strain panel (AID 1159580);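 note: tested at 20 µM; growth read once vehicle control cultures reached saturation at 30 °C; 1 = growth at the plate median or of vehicle wells; lower values mean less growth of the strain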
Details: growth OD

Measured: normalized growth

Cc1cc(=O)oc2c(O)c(O)ccc12
inactive: S. cerevisiae deletion strains, locus YJR043C, strain POL32, stronger effect = lower value 1 | S. cerevisiae deletion strains, locus YJR066W, strain TOR1, stronger effect = lower value 0.94 | S. cerevisiae deletion strains, locus YJR075W, strain HOC1, stronger effect = lower value 1.02 | S. cerevisiae deletion strains, locus YKL009W, strain mrt4, stronger effect = lower value 0.979 | S. cerevisiae deletion strains, locus YKL068W, stronger effect = lower value 1 | S. cerevisiae deletion strains, locus YKL085W, strain MDH1 (second series), stronger effect = lower value 0.99 | S. cerevisiae deletion strains, locus YKL085W, strain MDH1, stronger effect = lower value 0.99 | S. cerevisiae deletion strains, locus YKL160W, strain elf1, stronger effect = lower value 0.992 | S. cerevisiae deletion strains, locus YKR001C, strain vps1, stronger effect = lower value 0.99 | S. cerevisiae deletion strains, locus YKR026C, strain gcn3, stronger effect = lower value 0.963 | S. cerevisiae deletion strains, locus YKR091W, strain srl3, stronger effect = lower value 0.974 | S. cerevisiae deletion strains, locus YLL001W, strain dnm1, stronger effect = lower value 0.956 | S. cerevisiae deletion strains, locus YLL026W, stronger effect = lower value 0.975 | S. cerevisiae deletion strains, locus YLL041C, strain sdh2, stronger effect = lower value 0.993 | S. cerevisiae deletion strains, locus YLR027C, strain aat2, stronger effect = lower value 0.968 | S. cerevisiae deletion strains, locus YLR039C, strain RIC1, stronger effect = lower value 0.953 | S. cerevisiae deletion strains, locus YLR058C, strain SHM2, stronger effect = lower value 1.02 | S. cerevisiae deletion strains, locus YLR102C, strain apc9, stronger effect = lower value 1.01 | S. cerevisiae deletion strains, locus YLR113W, strain HOG1, stronger effect = lower value 0.981 | S. cerevisiae deletion strains, locus YLR221C, strain rsa3, stronger effect = lower value 0.995 | S. cerevisiae deletion strains, locus YLR258W, strain gsy2, stronger effect = lower value 0.986 | S. cerevisiae deletion strains, locus YLR262C, strain YPT6 (second series), stronger effect = lower value 0.93 | S. cerevisiae deletion strains, locus YLR262C, strain YPT6, stronger effect = lower value 0.923 | S. cerevisiae deletion strains, locus YLR268W, strain sec22, stronger effect = lower value 0.992 | S. cerevisiae deletion strains, locus YLR320W, strain mms22, stronger effect = lower value 0.993 | S. cerevisiae deletion strains, locus YLR330W, strain CHS5, stronger effect = lower value 1.02 | S. cerevisiae deletion strains, locus YLR342W, strain FKS1 (second series), stronger effect = lower value 0.996 | S. cerevisiae deletion strains, locus YLR342W, strain FKS1, stronger effect = lower value 0.971 | S. cerevisiae deletion strains, locus YLR357W, strain rsc2, stronger effect = lower value 0.952 | S. cerevisiae deletion strains, locus YLR370C, strain arc18, stronger effect = lower value 0.958 | S. cerevisiae deletion strains, locus YLR371W, strain rom2, stronger effect = lower value 1 | S. cerevisiae deletion strains, locus YLR384C, strain iki3, stronger effect = lower value 0.954 | S. cerevisiae deletion strains, locus YLR418C, strain cdc73, stronger effect = lower value 1.03 | S. cerevisiae deletion strains, locus YML016C, strain PPZ1, stronger effect = lower value 1.01 | S. cerevisiae deletion strains, locus YML032C, strain rad52, stronger effect = lower value 0.997 | S. cerevisiae deletion strains, locus YML120C, strain ndi1, stronger effect = lower value 0.974 | S. cerevisiae deletion strains, locus YML124C, strain tub3, stronger effect = lower value 1 | S. cerevisiae deletion strains, locus YMR058W, strain fet3, stronger effect = lower value 0.964 | S. cerevisiae deletion strains, locus YMR078C, strain ctf18, stronger effect = lower value 0.976 | S. cerevisiae deletion strains, locus YMR125W, strain sto1, stronger effect = lower value 0.944 | S. cerevisiae deletion strains, locus YMR129W, stronger effect = lower value 0.976 | S. cerevisiae deletion strains, locus YMR205C, strain PFK2, stronger effect = lower value 0.96 | S. cerevisiae deletion strains, locus YMR223W, strain ubp8, stronger effect = lower value 1.02 | S. cerevisiae deletion strains, locus YMR231W, strain pep5, stronger effect = lower value 0.967 | S. cerevisiae deletion strains, locus YMR263W, strain SAP30, stronger effect = lower value 1 | S. cerevisiae deletion strains, locus YMR307W, strain GAS1, stronger effect = lower value 0.965 | S. cerevisiae deletion strains, locus YNL067W, strain RPL9B, stronger effect = lower value 1.01 | S. cerevisiae deletion strains, locus YNL071W, strain lat1, stronger effect = lower value 0.983 | S. cerevisiae deletion strains, locus YNL153C, strain GIM3, stronger effect = lower value 1 | S. cerevisiae deletion strains, locus YNL183C, strain NPR1, stronger effect = lower value 0.931 | S. cerevisiae deletion strains, locus YNL209W, strain ssb2, stronger effect = lower value 0.977 | S. cerevisiae deletion strains, locus YNL233W, strain BNI4, stronger effect = lower value 1.01 | S. cerevisiae deletion strains, locus YNL248C, strain rpa49, stronger effect = lower value 1.01 | S. cerevisiae deletion strains, locus YNL250W, strain rad50, stronger effect = lower value 0.991 | S. cerevisiae deletion strains, locus YNL271C, strain bni1, stronger effect = lower value 1.01 | S. cerevisiae deletion strains, locus YNL298W, strain CLA4, stronger effect = lower value 0.991 | S. cerevisiae deletion strains, locus YNL307C, strain MCK1, stronger effect = lower value 1.03 | S. cerevisiae deletion strains, locus YNL322C, strain KRE1 (second series), stronger effect = lower value 0.968 | S. cerevisiae deletion strains, locus YNR049C, strain mso1, stronger effect = lower value 0.959 | S. cerevisiae deletion strains, locus YNR052C, strain pop2, stronger effect = lower value 0.984 | S. cerevisiae deletion strains, locus YOL006C, strain TOP1, stronger effect = lower value 1.14 | S. cerevisiae deletion strains, locus YOL012C, strain htz1 0.856 | S. cerevisiae deletion strains, locus YOL147C, strain pex11, stronger effect = lower value 1.01 | S. cerevisiae deletion strains, locus YOR001W, strain rrp6, stronger effect = lower value 0.988 | S. cerevisiae deletion strains, locus YOR061W, strain CKA2, stronger effect = lower value 0.999 | S. cerevisiae deletion strains, locus YOR069W, strain VPS5, stronger effect = lower value 1.01 | S. cerevisiae deletion strains, locus YOR070C, strain gyp1, stronger effect = lower value 0.975 | S. cerevisiae deletion strains, locus YOR080W, strain dia2, stronger effect = lower value 0.984 | S. cerevisiae deletion strains, locus YOR083W, strain WHI5, stronger effect = lower value 1 | S. cerevisiae deletion strains, locus YOR106W, strain vam3, stronger effect = lower value 0.926 | S. cerevisiae deletion strains, locus YOR136W, strain idh2, stronger effect = lower value 1.01 | S. cerevisiae deletion strains, locus YOR144C, strain elg1, stronger effect = lower value 0.993 | S. cerevisiae deletion strains, locus YOR184W, strain ser1, stronger effect = lower value 1.01 | S. cerevisiae deletion strains, locus YOR231W, strain MKK1, stronger effect = lower value 0.983 | S. cerevisiae deletion strains, locus YOR265W, strain rbl2, stronger effect = lower value 0.991 | S. cerevisiae deletion strains, locus YOR270C, strain vph1, stronger effect = lower value 0.864 | S. cerevisiae deletion strains, locus YOR290C, strain snf2, stronger effect = lower value 0.962 | S. cerevisiae deletion strains, locus YOR316C, strain cot1, stronger effect = lower value 1 | S. cerevisiae deletion strains, locus YPL051W, strain arl3, stronger effect = lower value 0.995 | S. cerevisiae deletion strains, locus YPL078C, strain atp4, stronger effect = lower value 0.981 | S. cerevisiae deletion strains, locus YPL106C, strain sse1, stronger effect = lower value 0.906 | S. cerevisiae deletion strains, locus YPL240C, strain hsp82, stronger effect = lower value 0.999 | S. cerevisiae deletion strains, locus YPL256C, strain CLN2, stronger effect = lower value 0.971 | S. cerevisiae deletion strains, locus YPR119W, strain clb2, stronger effect = lower value 0.985 | S. cerevisiae deletion strains, locus YPR141C, strain kar3, stronger effect = lower value 1 | S. cerevisiae deletion strains, locus YPR163C, strain tif3, stronger effect = lower value 0.99 | S. cerevisiae deletion strains, locus YPR167C, strain met16, stronger effect = lower value 1.02 | S. cerevisiae deletion strains, strain wtn01, stronger effect = lower value 0.997 | S. cerevisiae strains, strain wild type, stronger effect = lower value 1

Reference: PubChem BioAssay AID1159580 (chemical genetic matrix, 2015)
